# Screening results from PubChem BioAssay.
# TMEM16A act = activators or potentiators of mouse TMEM16A chloride channel. Q8BHY3. HEK293 TMEM16A/YFP-H148Q/I152L, iodide quench fluorescence; active compounds read low. B-score at 10 µM. 340,000 compounds, 0.3% hits. AID 623877;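 active = fluorescence-ratio B-score plate-corrected deviation score at least 3 library SD below zero, with starting fluorescence score within 5 deviations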;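 also: channel opened by trigger with iodide after compound preincubation; score built on the fluorescence ratio of max minus min over baseline; more negative score means more quench and so TMEM16A activation or potentiation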
# Target sequence (Q8BHY3 whole entry, looked up): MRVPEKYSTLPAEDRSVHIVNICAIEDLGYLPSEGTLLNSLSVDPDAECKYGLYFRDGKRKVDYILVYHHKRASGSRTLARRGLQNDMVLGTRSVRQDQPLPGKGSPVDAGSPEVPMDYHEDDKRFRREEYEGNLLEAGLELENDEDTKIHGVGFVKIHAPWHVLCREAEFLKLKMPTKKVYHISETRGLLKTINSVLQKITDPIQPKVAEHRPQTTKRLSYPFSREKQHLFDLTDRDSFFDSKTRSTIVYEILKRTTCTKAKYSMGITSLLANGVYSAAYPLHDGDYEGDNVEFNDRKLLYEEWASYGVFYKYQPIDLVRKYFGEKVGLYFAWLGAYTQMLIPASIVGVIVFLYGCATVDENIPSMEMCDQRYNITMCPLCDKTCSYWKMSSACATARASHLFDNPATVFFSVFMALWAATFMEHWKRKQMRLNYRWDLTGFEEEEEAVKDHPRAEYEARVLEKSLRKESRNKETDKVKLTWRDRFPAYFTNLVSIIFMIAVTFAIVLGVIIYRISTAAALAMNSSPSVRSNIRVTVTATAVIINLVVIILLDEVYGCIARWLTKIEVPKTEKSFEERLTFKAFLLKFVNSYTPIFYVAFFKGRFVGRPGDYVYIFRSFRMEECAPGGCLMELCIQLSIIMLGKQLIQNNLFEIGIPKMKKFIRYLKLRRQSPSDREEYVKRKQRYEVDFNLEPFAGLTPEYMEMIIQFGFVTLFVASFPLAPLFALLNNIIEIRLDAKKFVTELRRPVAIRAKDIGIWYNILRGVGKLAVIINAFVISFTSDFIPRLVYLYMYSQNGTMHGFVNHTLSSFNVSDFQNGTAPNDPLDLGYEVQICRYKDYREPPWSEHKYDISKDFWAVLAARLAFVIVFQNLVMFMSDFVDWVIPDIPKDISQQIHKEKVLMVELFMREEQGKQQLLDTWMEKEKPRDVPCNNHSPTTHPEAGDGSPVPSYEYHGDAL
# CHT block = human CHT choline transport inhibition; CHT-expressing cells, membrane potential dye, choline response; active compounds read low; B-score at 10 µM; 310,000 compounds, 0.86% hits; AID 488975;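 active = B-score over 3 SD under the library average, and starting fluorescence ratio not unusually high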;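 also: choline stimulus applied at its EC90 after an EC20 pre-addition; B-score computed on integrated fluorescence ratio after choline addition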
# ANO1 block = inhibitors of mouse TMEM16A calcium-activated chloride channel; Q8BHY3; HEK293 TMEM16A/YFP iodide influx fluorescence, ionomycin; normalized B-score (activity score, 25-100; higher = stronger inhibition) at 10 µM; 310,000 compounds, 1.2% hits;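 active = ratio plate-corrected score three or more library SD toward inhibition, starting fluorescence score within five deviations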;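 also: score derived from kinetic fluorescence span divided by baseline fluorescence per well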
# CHT allo act = human CHT allosteric activation | B-score at 10 µM | CHT-expressing cells, membrane potential dye, choline EC20; active compounds read high; LV-AA mutant CHT in HEK293 cells | 310,000 compounds, 0.49% hits | Q9GZV3;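 active = initial fluorescence not abnormally high and integrated response B-score, plate-corrected, over 3 SD above library mean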
# TMEM16A reconf = TMEM16A (mouse) chloride channel inhibition, re-confirmation; shares compounds with ANO1 block; HEK293 TMEM16A/YFP-H148Q, iodide quench fluorescence; ionomycin added to raise cell calcium; inhibition, % at 10 µM; 2,300 compounds, 39% hits; AID 652189;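 active = mean duplicate percent inhibition, scaled so buffer wells are 0 and the reference blocker 100, over three buffer SD above buffer mean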
# HEK293 Ca mobil = alters calcium mobilization in TMEM16A HEK293 cells, counter-screen; calcium response (% of ionomycin), % at 10 µM; 2,300 compounds, 2% hits; AID 652231; TMEM16A/YFP HEK293, Fluo4 calcium mobilization; shares compounds with ANO1 block;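 active = duplicate-averaged calcium signal over 20% of the ionomycin maximum, relative to buffer baseline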;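 also: each well's signal is peak minus trough fluorescence divided by its pre-addition baseline; 0% = buffer wells and 100% = ionomycin wells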
# Parental YFP cnt = acts in parental YFP-HEK293 cells lacking TMEM16A, counter-screen | YFP ratio F(max-min)/F0 at 10 µM | iodide YFP quench, ionomycin | shares compounds with ANO1 block | 2,300 tested, under 10 active;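 active = yellow fluorescent protein signal ratio exceeding the buffer control mean by over 5 SD of those controls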;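 also: ratio is mean of duplicate wells from kinetic YFP trace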
# ClC-1 rat inh = blocks the rat ClC-1 voltage-dependent chloride channel | shares compounds with ANO1 block | CHO ClC-1-YFP, iodide influx fluorescence quench; iodide control reads 0, buffer control 100 | ratio percent, % at 10 µM | 2,300 tested, under 10 active | AID 652236;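 active = duplicate-mean ratio percent above the mean of iodide-only control wells, which defines zero, plus 5 of their SD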;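 also: higher percent means stronger block of ClC-1 iodide influx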
# * marks the source's active call; other numbers are inactive results; i = inactive; . = no result given; ! = not active in a repeat. Most compounds without a hit are left out; they make up all but 2.3% or so of the library.
SMILES,TMEM16A act,CHT block,ANO1 block,CHT allo act,TMEM16A reconf,HEK293 Ca mobil,Parental YFP cnt,ClC-1 rat inh
C=CCNC(=O)[C@@H]1CSC2c3ccc(OC)c(OC)c3C(=O)N21 (stereo partly specified),i,i,i,i,.,.,.,.
COc1ccc2c(c1)CC/C(=C/c1ccco1)C2=O,i,i,i,i,i,i,-1.05,-5.0
CCCCN(C)CCn1c(=S)[nH]c2ccc(N3CCOCC3)cc2c1=O,i,i,25*,i,i,i,-0.896,-5.5
Cc1cccn2c(=O)c(C=O)c(NCc3ccccc3)nc12,i,i,i,i,.,.,.,.
COc1ccccc1N(CC(=O)NCCSCc1cccc(C)c1)S(=O)(=O)c1ccccc1,i,i,25*,i,i,i,-0.964,-17.5
COc1ccc(NC(=O)c2cnc3sccn3c2=O)cc1,i,i,100*,i,i,i,-1.03,-7.0
COC(=O)c1ccc(C(=O)OC)c(NS(C)(=O)=O)c1,i,i,25*,i,i,i,-0.957,-11.0
C/C(=C\C(=O)c1ccc(Br)cc1)NCc1ccccc1,i,i,i,i,.,.,.,.
CC[n+]1c(/C=C2/C=C(C)CC(C)(C)C2)sc2ccc(OC)cc21,i,i,25*,i,55.5%*,i,-0.888,-25.5
C[n+]1cn(Cc2ccc(C#N)cc2)c2ccccc21,i,i,i,i,.,.,.,.
CCCNc1c(NS(=O)(=O)c2cccc(C#N)c2)c(=O)oc2ccccc12,i,i,i,i,.,.,.,.
CN(CC(=O)Nc1ncn[nH]1)S(=O)(=O)c1ccc(Cl)cc1,i,i,i,i,.,.,.,.
CCOC(=O)c1sc2nccc(N(C)C)c2c1N=CNOCc1c(F)cccc1Cl,i,i,100*,i,i,i,-0.946,-4.0
COc1ccc(OC)c(S(=O)(=O)n2ccnc2C(C)C)c1,i,i,i,i,.,.,.,.
CS(=O)(=O)N1CCc2cc(-c3csc(NC(=O)Cc4cccs4)n3)ccc21,i,i,25*,i,31.0%*,i,-0.888,-5.0
CC1=C([N+](=O)[O-])C(c2ccccc2)C2=C(N1)c1ccccc1C2=O (stereo unspecified),i,i,25*,i,38.0%*,i,-1,3.0
CCN(CCn1cccn1)C(=O)CCc1nnc(C2CCCCC2)o1,i,i,i,i,.,.,.,.
Nc1nc2ccc([N+](=O)[O-])cc2[nH]1,i,i,i,i,.,.,.,.
Cc1sc2nc(CN(Cc3cccs3)C(=O)NC3CCCCC3)[nH]c(=O)c2c1C,i,i,i,i,.,.,.,.
O=C(CN1CCN(c2ccccc2F)CC1)c1ccc2cc[nH]c2c1,i,i,i,i,.,.,.,.
COc1cccc(CN(C)C(=O)COc2ccc(C(=O)c3ccc(Cl)cc3)cc2)c1OC,i,i,100*,i,26.0%*,i,-0.995,-17.0
CC(=O)c1ccc(N2CCN(C(=O)Nc3ccc(C(C)C)cc3)CC2)cc1,i,i,100*,i,29.0%*,i,-0.945,-3.0
Cc1ccc(CNC(=O)c2cccc(OCc3c(C)noc3C)c2)cc1,i,i,i,i,.,.,.,.
CN(C)S(=O)(=O)c1cccc(COC(=O)c2cccnc2Cl)c1,i,i,25*,i,i,i,-0.925,-10.5
CC(C)n1cc(CN2CCC(n3nccc3NC(=O)C3CCCC3)CC2)cn1,i,i,i,i,.,.,.,.
SMILES,TMEM16A act,CHT block,ANO1 block,CHT allo act,TMEM16A reconf,HEK293 Ca mobil,Parental YFP cnt,ClC-1 rat inh
CCC(C)Sc1ccc([C@@H]2[C@H]3C(=O)N(CC)C(=O)[C@H]3[C@]3(C(=O)OC)CCCCN23)cc1 (stereo partly specified),i,i,i,i,27.5%*,i,-0.712,13.0
O=C(Nc1ccc(Br)cc1)c1ccc(F)c(S(=O)(=O)N2CCN(c3ccccn3)CC2)c1,i,i,25*,i,i,i,-1.15,-16.0
O=C1/C(=C/c2ccc(O)c(O)c2)Oc2cc(O)ccc21,i,i,i,i,19.5%*,33.5%*,-1.46,-61.5
c1ccc(CCNc2ncnc3ccccc23)cc1,i,i,25*,i,i,i,-1.03,-25.5
Cc1ccc(CSCc2nc3ccccc3[nH]2)cc1,i,.,.,.,.,.,.,.
N#Cc1c(NC(=O)Cn2c(=O)oc3ccccc32)oc(-c2ccccc2)c1-c1ccccc1,i,i,25*,i,28.5%*,i,-0.939,-12.5
COc1cc(NC(=O)CCCNC(=O)Cn2cnc3sc(C)c(C)c3c2=O)cc(OC)c1OC,i,i,i,i,.,.,.,.
COc1ccc(-n2c(NC(=O)c3ccco3)c(C#N)c3nc4ccccc4nc32)cc1,i,i,i,i,.,.,.,.
c1ccc(-c2nc(-n3nc4ccccc4n3)nc3ccccc23)cc1,i,i,100*,i,i,i,-1.02,-6.0
Cc1nn(-c2ccc(Cl)cc2)c(=O)c2ccccc12,i,i,i,i,.,.,.,.
Cc1ccc(Cl)cc1N1CCN(C(=O)c2cc3c(=O)n(C)c4ccccc4c3n2C)CC1,i,i,100*,i,29.0%*,i,-1.1,-36.5
CC(NC(=S)Nc1ccc([N+](=O)[O-])cc1)c1ccncc1 (stereo unspecified),i,i,i,i,.,.,.,.
Cc1cc(C)c[n+](CC(=O)c2cc3ccccc3oc2=O)c1,i,i,i,i,.,.,.,.
CC(=O)Nc1cccc(C(=O)Nc2cccnc2)c1,i,i,i,i,.,.,.,.
O=C(COC(=O)C1=COCCO1)NCc1ccc(F)cc1,i,i,i,i,.,.,.,.
Cc1ccc(OCc2cc(C(=O)N3CC4C[C@@H]5CC3C[C@H](C4)C5)no2)cc1C,i,i,i,i,.,.,.,.
C1CCC(C(CC2CCCCN2)C2CCCCC2)CC1 (stereo unspecified),i,i,25*!,i,i,i,-1.12,-9.5
